Screening results: PubChem BioAssay, several laboratories
Fh CTSL1 inh: blocks F. hepatica cathepsin L1 in PFM18AAP counter-screen | recombinant F. hepatica cathepsin L1, Z-Leu-Arg-MCA fluorescence | inhibition, % at 5.96 µM | 300,000 tested, 0.49% active | AID 1906;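 active = inhibition above the mean of all tested compounds plus 3 SD, set per screening campaign, cut at about 17% in these data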;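 also: 0% = plate median of test compound wells and 100% = 1 µM Z-Phe-Ala-diazomethylketone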
Calb FLC: affects C. albicans growth with fluconazole. C. albicans CaCi-2 (fluconazole-resistant clinical isolate) + fluconazole, Alamar Blue growth, 48 h. 300,000 tested, 0.57% active. growth inhibition, % (no concentration beside the values);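 active = growth inhibition above about 58% in most replicates, limit read from the data, passing the limit was not always enough; inconclusive = exactly half the replicates above a set limit; inactive = most replicates below a set limit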;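 also: all wells also contain fluconazole at 8 µg/ml as a sub-toxic cotreatment; 0% = median of DMSO wells and 100% = median of geldanamycin control wells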
Rin1 Abl inh: inhibitors of human Rin1-Abl protein interaction | P00519+Q13671 | TR-FRET Rin1/Abl binding, biochemical | inhibition, % at 7.35 µM | 360,000 tested, 0.4% active; in the data active = inhibition above about 5%, passing the limit was not always enough
Target sequence (P00519 whole entry, looked up): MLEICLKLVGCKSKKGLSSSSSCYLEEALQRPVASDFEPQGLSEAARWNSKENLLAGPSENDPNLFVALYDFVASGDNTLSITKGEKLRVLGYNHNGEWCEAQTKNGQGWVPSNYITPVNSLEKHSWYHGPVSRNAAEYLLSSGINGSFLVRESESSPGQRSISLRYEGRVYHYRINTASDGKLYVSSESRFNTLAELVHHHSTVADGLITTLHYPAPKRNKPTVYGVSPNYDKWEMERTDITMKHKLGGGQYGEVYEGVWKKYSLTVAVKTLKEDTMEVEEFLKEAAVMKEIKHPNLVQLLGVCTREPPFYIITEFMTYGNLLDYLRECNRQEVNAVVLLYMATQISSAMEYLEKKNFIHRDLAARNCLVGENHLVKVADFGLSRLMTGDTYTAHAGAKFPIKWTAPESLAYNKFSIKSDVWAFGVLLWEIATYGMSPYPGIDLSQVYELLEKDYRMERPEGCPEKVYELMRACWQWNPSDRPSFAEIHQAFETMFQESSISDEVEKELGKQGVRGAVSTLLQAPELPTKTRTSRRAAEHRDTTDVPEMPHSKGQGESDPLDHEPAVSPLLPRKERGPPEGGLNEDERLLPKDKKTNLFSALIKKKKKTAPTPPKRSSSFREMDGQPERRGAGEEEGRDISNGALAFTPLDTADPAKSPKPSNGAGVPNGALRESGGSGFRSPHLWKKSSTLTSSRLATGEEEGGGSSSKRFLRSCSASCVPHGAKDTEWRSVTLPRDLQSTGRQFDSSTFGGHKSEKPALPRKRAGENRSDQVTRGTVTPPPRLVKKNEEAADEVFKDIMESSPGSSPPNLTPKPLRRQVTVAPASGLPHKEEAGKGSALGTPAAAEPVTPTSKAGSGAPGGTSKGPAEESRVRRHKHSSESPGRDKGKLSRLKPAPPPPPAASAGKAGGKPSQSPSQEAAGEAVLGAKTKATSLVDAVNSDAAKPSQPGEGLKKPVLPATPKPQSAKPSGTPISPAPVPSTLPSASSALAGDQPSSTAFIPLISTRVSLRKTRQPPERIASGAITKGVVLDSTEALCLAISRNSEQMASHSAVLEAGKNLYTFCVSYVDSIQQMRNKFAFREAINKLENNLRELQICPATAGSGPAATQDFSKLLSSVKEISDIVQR
Target sequence (Q13671 whole entry, looked up): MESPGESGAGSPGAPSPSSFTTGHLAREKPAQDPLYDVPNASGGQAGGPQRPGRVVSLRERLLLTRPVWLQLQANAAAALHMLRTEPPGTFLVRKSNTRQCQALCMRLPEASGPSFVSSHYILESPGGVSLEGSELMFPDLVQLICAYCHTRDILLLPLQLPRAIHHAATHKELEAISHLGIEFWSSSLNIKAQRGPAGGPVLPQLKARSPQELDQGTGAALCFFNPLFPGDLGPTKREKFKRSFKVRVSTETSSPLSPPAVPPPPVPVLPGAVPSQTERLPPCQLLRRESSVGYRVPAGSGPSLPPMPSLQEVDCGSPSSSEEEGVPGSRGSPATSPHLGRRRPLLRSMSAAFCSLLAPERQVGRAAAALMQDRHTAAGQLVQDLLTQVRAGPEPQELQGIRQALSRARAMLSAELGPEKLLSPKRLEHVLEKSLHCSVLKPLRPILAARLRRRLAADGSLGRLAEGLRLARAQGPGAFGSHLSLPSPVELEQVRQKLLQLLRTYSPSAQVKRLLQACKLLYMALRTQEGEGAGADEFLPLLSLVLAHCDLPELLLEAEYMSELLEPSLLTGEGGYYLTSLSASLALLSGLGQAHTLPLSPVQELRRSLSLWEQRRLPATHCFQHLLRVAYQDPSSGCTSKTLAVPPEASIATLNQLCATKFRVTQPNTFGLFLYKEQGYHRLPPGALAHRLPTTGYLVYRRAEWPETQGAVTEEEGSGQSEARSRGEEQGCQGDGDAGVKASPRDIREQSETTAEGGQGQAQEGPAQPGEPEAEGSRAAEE
M18AAP inhibitor: PfM18AAP enzyme inhibition; 290,000 tested, 1.2% active; AID 1822; recombinant PfM18AAP, H-Glu-NHMec fluorogenic cleavage; inhibition, % at 7.35 µM;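 active = inhibition above the campaign mean inhibition over all tested compounds plus 3 SD, cut at about 28% in these data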;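 also: 0% = plate median of test compound wells and 100% = 2 mM ZnCl2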
Numbers without * were called inactive; ? = inconclusive; . = no result shown. A selection: hits, their analogues and other compounds. The true share with any hit is near 2.1%.

SMILES	Fh CTSL1 inh	Calb FLC	Rin1 Abl inh	M18AAP inhibitor
CCOC(=O)C(C(=O)OCC)N(C#N)c1nc(OC)nc(N(C)C)n1	76.8*	-6.5	-2.8	7.3
COc1cc(C(=O)Oc2c(OC)cc(C(=S)N3CCOCC3)cc2OC)cc(OC)c1OC	-4.5	-0.6	-4.0	1.4
CCCCc1cc(=O)oc2cc(OCC(=O)N3CCC(C(=O)O)(c4ccccc4)CC3)ccc12	20.3*	0.9	-4.3	2.1
O=C(c1ccco1)N1CCN(C(=O)C2CC(=O)N(c3ccccc3)C2)CC1 (centres undefined)	3.1	-3.2	-0.7	1.1
Cc1cccc(-n2c(CNC(=O)c3cccc([N+](=O)[O-])c3C)n[nH]c2=S)c1	-2.0	22.8	2.9	30.1*
O=C(Nc1ccccc1F)c1ccc2ncsc2c1	3.3	105.3*	-1.3	-7.0
Cc1cc(C(=O)OCC(=O)Nc2ccc(S(N)(=O)=O)cc2)c2ccccc2n1	-1.2	126.8*	-0.3	-10.0
C=CCn1c(CCc2ccccc2)nnc1SCC(N)=O	1.0	-2.5	-2.5	1.1
CC(C)CC(=O)NC(c1cccs1)c1ccc2cccnc2c1O (centres undefined)	4.2	106.5*	3.0	4.5
Cn1c(SCC(=O)Nc2sccc2C#N)nnc1C1CC1	.	.	0.6	.
O=C1C=C(Nc2ccccc2O)c2ccccc2C1=O	22.4*	-4.7	-4.7	19.2
COCc1cc(C)nc(SCc2ccc(Br)cc2)c1C#N	0.5	2.7	-1.5	.
Cn1c(=O)c2[nH]c(-c3ccccc3)c(O)c2n(C)c1=O	0.8	20.1	-4.3	58.1*
Cc1[nH]n(-c2ccccc2)c(=O)c1N=Nc1ccccc1C(=O)N1CCOCC1	1.4	5.7	-2.9	3.1
CCc1nc2ccc(C(=O)NCc3ccc4c(c3)OCO4)cn2c1N(CC)Cc1cccc(Br)c1	.	.	-0.1	.
Cn1c(SCc2n[nH]c(=S)n2-c2ccccc2)nnc1-c1ccccc1	-0.8	-1.5	-1.7	29.6*
CCCCNC(=O)C1(C)CCCCN1Cc1ccc2ccccc2c1 (centres undefined)	.	.	-3.1	.
Cc1nc2ccccc2cc1OCc1ccccc1	-1.8	107.0*	-2.3	-7.2
CCOc1ccccc1CNCCO	1.3	7.6	1.6	-3.5
Cc1ccc(OC(C)C(=O)Nc2ccccc2C(=O)NCc2cccnc2)cc1C (centres undefined)	-0.8	26.0	-3.5	-3.8
CCCCCCCOC(=O)C[N+](C)(C)CCOC1CC2CCC1(C)C2(C)C (centres undefined)	.	107.5*	1.9	0.9
O=[N+]([O-])c1cc(Cl)cc(/C=N/NC(=S)Nc2ccc(S(=O)(=O)N3CCOCC3)cc2)c1O	-3.7	108.6*	-2.8	14.3
Cc1ccc2nc(Cl)c3nnnn3c2c1	3.8	96.8*	0.8	1.1
CC(C)CC(NC(=O)C(COCc1ccccc1)NC(=O)OC(C)(C)C)C(=O)NN (centres undefined)	17.8*	26.5	3.0	4.1
CCOC(=O)N1CCN(C(=O)CSCc2ccc(C)cc2)CC1	-3.1	0.2	6.1*	-9.4
SMILES	Fh CTSL1 inh	Calb FLC	Rin1 Abl inh	M18AAP inhibitor
CC1CCN(c2cc(N3CCOCC3)c([N+](=O)[O-])cc2F)CC1	3.0	1.5	-3.9	-8.6
Cc1ccccc1-c1cccc([C@@H]2C[C@H]3C(CN2)CON3C)c1 (some centres undefined)	.	.	-1.9	.
Cn1c(Cc2ccccc2)nnc1SCC(=O)Nc1ccccc1	-6.1	-9.8	2.5	1.2
Cc1cccc2c(C(=O)Nn3cnnc3)cc(-c3ccccc3Cl)nc12	0.2	3.6	3.8	44.9*
Nc1nn2cc(-c3ccc(Br)cc3)nc2c2ccccc12	1.9	98.7*	0.9	3.6
COc1ccc(N/C=C2\CCc3ccccc3C2=O)cc1	-0.4	12.1	-2.3	37.2*
COC(=O)c1ccccc1NC(=O)CC#N	1.4	3.0	0.8	-7.3
COc1ccccc1OCC(=O)NNC(=O)CCCC(=O)NNC(=O)COc1ccccc1OC	-6.1	-1.3	2.5	24.5
O=C(/C=C/c1cccs1)N1CCCCC1	2.5	-1.0	3.8	-3.0
Cc1nc(S(=O)(=O)c2ccc(Cl)cc2)c(NCc2ccccc2)o1	28.0*	-15.1	0.2	5.3
Cc1cc(/C=N/NC(=O)c2ccncc2)c(C)n1-c1ccccc1	4.1	-2.5	-2.6	1.7
Oc1c(Br)cc(Br)cc1/C=N/Nc1ccc(Cl)nn1	-4.8	83.1*	0.8	39.6*
Cc1ccc(/C=C/C(=O)N2CCN(S(=O)(=O)c3c(C)c(C)cc(C)c3C)CC2)o1	43.0*	-1.7	0.4	-67.7
CC(=O)c1ccc(N2CCN(Cc3nc4ccccc4[nH]3)CC2)cc1	-2.8	-4.5	-1.1	6.4
O=C1NN(c2ccc(Br)cc2)C(=O)/C1=C\c1ccc(O)cc1O	4.7	98.0*	1.1	5.5
C/C(=N/Nc1ncc(Br)cn1)c1ccc(Br)cc1	5.9	-61.2	-0.3	-1.0
CCOC(=O)C1(Cc2cccc(F)c2)CCN(C(=O)c2ccoc2C)CC1	-1.2	16.9	-0.6	-2.8
C=CCOC(=O)c1sc(NC(=O)c2ccco2)nc1C	-0.5	78.5*	-0.6	5.2
NC(=S)n1[nH]c(-c2ccccc2)c(N=Nc2ccccc2C(=O)N2CCOCC2)c1=O	1.1	100.3*	-2.3	13.4
Cc1cccc(C(=O)N/N=C/c2ccccn2)c1	1.7	4.7	1.1	-2.7
CNc1oc(C)nc1S(=O)(=O)c1ccccc1	2.0	-1.3	-3.1	0.4
CC(C)(C)NS(=O)(=O)c1ccc(NS(C)(=O)=O)cc1	-0.8	2.6	1.7	-4.0
COc1ccc(CC(=O)NNC(=O)c2cnccn2)cc1	2.5	14.2	5.9	29.0*
CC(C)[C@H](NC(=O)N1CC(=O)Nc2ccccc21)C(=O)Nc1nccs1	-0.8	0.9	-0.7	-5.6
CCC(C)N(NC(C)=O)c1nc(Cl)nc(NC(C)C)n1 (centres undefined)	-6.5	9.3	1.8	2.9
SMILES	Fh CTSL1 inh	Calb FLC	Rin1 Abl inh	M18AAP inhibitor
CCCCCCOC(=O)C[N+](C)(C)CCOC1CC2CCC1(C)C2(C)C (centres undefined)	1.5	102.9*	5.4	2.8
CCCOP(=O)(c1ccc(N(C)C)cc1)C(Nc1ccccc1)c1ccc(C)cc1 (centres undefined)	20.7*	3.3	0.6	-2.2
CCN(CC)S(=O)(=O)c1ccc(N2CCOCC2)c(NC(=O)CC(C)(C)C)c1	-0.3	1.3	-1.0	2.5
N#CCCN(Cc1cccnc1)C(=S)NC1CC2C=CC1C2 (centres undefined)	3.8	-20.7	5.3	-4.5
O=C(NCc1n[nH]c(=S)n1-c1ccccc1)c1cccs1	-2.8	13.0	-0.1	28.3*
Cn1cc(/C=N/NC(N)=S)c2ccccc21	99.8*	-3.7	-2.1	20.7
COCCNc1nnc(SCC(=O)NNC(=O)c2ccc([N+](=O)[O-])cc2)s1	-3.5	.	-1.1	.
C#CCN1C(=O)C(O)(CC(=O)/C=C/C=C/c2ccccc2)c2ccccc21 (centres undefined)	38.5*	-25.6	2.5	0.8
